Records with an inconclusive call do not appear. Where a call stands in place of a potency, no number is given. Active and inactive are the calls of the source. Calls come from the whole dose curve; as a rule, active = well fitted curve in the direction sought with a large enough effect; inconclusive = small, poorly fitted or top-dose-only effect, or another doubt; inactive = no such curve, though single readings can be large; an effect the other way counts as inactive or inconclusive.
Assays:
[1] = target: Nicotinamide N-methyltransferase (Homo sapiens) (UniProt P40261); test: Confirmatory Screen for Target Class Profiling of Small Molecule Inhibitors of Methyltransferases (AID 1745852); conditions: MTase-Glo luminescence, SAH detection, recombinant enzyme; measured here: NNMT max response; stronger effect = lower value
[2] = target: Phenylethanolamine N-methyltransferase (Homo sapiens) (UniProt P11086); test: as above; conditions: MTase-Glo luminescence, SAH detection, recombinant enzyme; measured here: PNMT max response; stronger effect = lower value
[3] = target: Metallo-beta-lactamase type 2 (Klebsiella pneumoniae) (UniProt C7C422); test: qHTS to identify inhibitors of the New Delhi Metallo-beta-lactamase (NDM): assay validation screen against the NCATS LOPAC Collection (AID 1794843);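 note: nitrocefin turnover by NDM-1 measured as 485 nm absorbance at plateau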
How it was run: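 Nitrocefin hydrolysis (50 uM substrate stock) by NDM-1, 2 nM final, was followed by 485 nm absorbance after compound preincubation; buffer was 50 mM HEPES pH 7.0, 1 uM ZnSO4, 0.01% Tween20.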

[4] = target: Glutathione peroxidase 1 (Homo sapiens) (UniProt P07203); test: Primary qHTS Assay for Inhibitors of Recombinant Selenoprotein Glutathione Peroxidase 1 (GPX1) (AID 1845191); note: nearly all actives have a fitted effect of over 65% in size
How it was run: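 10 nM GPX1 + cpd, 30 min RT; start w/ 1 mM GSH, 0.5 mM cumene hydroperoxide, 0.5 mM NADPH, 100 nM GR, 0.01% BSA; buffer 50 mM Tris-HCl pH 7.5, 2 mM EDTA, 150 mM NaCl; Fl 340/450, 0 & 15 min.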

[5] = target: Phospholipid hydroperoxide glutathione peroxidase GPX4 (Homo sapiens) (UniProt P36969); test: Primary qHTS Assay for Inhibitors of Recombinant Selenoprotein Glutathione Peroxidase 4 (GPX4) (AID 1845192); conditions: outcome: dose series up to 50 µM unless noted; note: nearly all actives have a fitted effect of over 65% in size
How it was run: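 NADPH consumption, followed by fluorescence at 340/450 nm between 0 and 15 min, reports GPX4 activity via coupled glutathione reductase (100 nM). Enzyme 200 nM was pre-exposed to compound 30 min; 0.5 mM cumene hydroperoxide and 1 mM GSH served as substrates.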

[6] = NCATS anti-infectives library activity on HEK293 viability as a counter-qHTS vs the C. elegans viability qHTS (AID 1745854);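 note: HEK293 cells exposed to compounds for 24 hr before the viability read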
How it was run: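 Cytotoxicity in human HEK293 cells is measured by ATP-dependent CellTiter-Glo luminescence following a 24 hr incubation with titrated library compounds at 37C. Top final concentration is 41.7 uM.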

[7] = qHTS profiling for inhibitors of Plasmodium falciparum proliferation (AID 504749); note: nearly all actives have a fitted effect of over 60% in size; note: potency is the fitted concentration of half-maximal effect; conditions: P. falciparum in erythrocytes, SYBR Green DNA, 72 h
How it was run: (§1)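 Three-day growth assay of blood-stage parasites in erythrocytes (0.3% parasitemia, 2.5% hematocrit) at 37 C, 5% CO2, quantified by SYBR Green DNA staining after overnight detergent lysis.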

3D7 = test: as above; conditions: P. falciparum in erythrocytes, SYBR Green DNA, 72 h; series mostly up to 28.7 µM
How it was run: as §1

7G8 = test: as above; conditions: P. falciparum in erythrocytes, SYBR Green DNA, 72 h; series mostly up to 28.7 µM
How it was run: as §1

AA1029 = test: as above; conditions: P. falciparum in erythrocytes, SYBR Green DNA, 72 h; series mostly up to 28.7 µM
How it was run: as §1

AS120 = test: as above; conditions: P. falciparum in erythrocytes, SYBR Green DNA, 72 h; series mostly up to 28.7 µM
How it was run: as §1

ATS189 = test: as above; conditions: P. falciparum in erythrocytes, SYBR Green DNA, 72 h; series mostly up to 28.7 µM
How it was run: as §1

ATS95 = test: as above; conditions: P. falciparum in erythrocytes, SYBR Green DNA, 72 h; series mostly up to 28.7 µM
How it was run: as §1

C2A = test: as above; conditions: P. falciparum in erythrocytes, SYBR Green DNA, 72 h; series mostly up to 28.7 µM
How it was run: as §1

CP185 = test: as above; conditions: P. falciparum in erythrocytes, SYBR Green DNA, 72 h; series mostly up to 28.7 µM
How it was run: as §1

CP191 = test: as above; conditions: P. falciparum in erythrocytes, SYBR Green DNA, 72 h; series mostly up to 28.7 µM
How it was run: as §1

[8] = at 28.7 µM (top of the series), parasite line A
[9] = at 28.7 µM (top of the series), parasite line B

Chain of Glutathione peroxidase 1 (Homo sapiens) (P07203 whole entry, looked up): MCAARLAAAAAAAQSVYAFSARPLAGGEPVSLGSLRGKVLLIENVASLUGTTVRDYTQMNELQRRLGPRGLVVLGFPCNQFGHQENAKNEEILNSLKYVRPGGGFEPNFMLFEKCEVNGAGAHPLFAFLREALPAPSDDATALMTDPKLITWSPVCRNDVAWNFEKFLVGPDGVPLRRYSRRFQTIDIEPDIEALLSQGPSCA
Chain of Phospholipid hydroperoxide glutathione peroxidase GPX4 (Homo sapiens) (P36969 whole entry, looked up): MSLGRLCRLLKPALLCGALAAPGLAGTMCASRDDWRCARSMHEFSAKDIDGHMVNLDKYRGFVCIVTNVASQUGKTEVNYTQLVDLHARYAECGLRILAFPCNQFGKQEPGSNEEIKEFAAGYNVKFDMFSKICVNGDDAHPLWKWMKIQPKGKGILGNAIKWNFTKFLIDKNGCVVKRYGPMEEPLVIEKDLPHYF
Chain of Metallo-beta-lactamase type 2 (Klebsiella pneumoniae) (C7C422 whole entry, looked up): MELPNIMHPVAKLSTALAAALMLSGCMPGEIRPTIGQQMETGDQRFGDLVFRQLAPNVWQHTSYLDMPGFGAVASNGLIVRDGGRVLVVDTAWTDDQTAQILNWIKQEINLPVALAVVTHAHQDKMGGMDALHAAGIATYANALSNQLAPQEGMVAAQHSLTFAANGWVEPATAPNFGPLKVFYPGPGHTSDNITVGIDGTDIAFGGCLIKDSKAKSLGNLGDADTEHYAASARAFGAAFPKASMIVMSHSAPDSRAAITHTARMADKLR
Chain of Nicotinamide N-methyltransferase (Homo sapiens) (P40261 whole entry, looked up): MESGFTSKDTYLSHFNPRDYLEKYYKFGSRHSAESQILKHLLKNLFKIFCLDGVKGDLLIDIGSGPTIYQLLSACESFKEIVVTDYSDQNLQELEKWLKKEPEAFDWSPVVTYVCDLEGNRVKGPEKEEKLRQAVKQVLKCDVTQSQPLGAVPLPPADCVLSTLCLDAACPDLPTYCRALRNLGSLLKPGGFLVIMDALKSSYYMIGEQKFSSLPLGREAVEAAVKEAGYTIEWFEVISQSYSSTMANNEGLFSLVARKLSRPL
Chain of Phenylethanolamine N-methyltransferase (Homo sapiens) (P11086 whole entry, looked up): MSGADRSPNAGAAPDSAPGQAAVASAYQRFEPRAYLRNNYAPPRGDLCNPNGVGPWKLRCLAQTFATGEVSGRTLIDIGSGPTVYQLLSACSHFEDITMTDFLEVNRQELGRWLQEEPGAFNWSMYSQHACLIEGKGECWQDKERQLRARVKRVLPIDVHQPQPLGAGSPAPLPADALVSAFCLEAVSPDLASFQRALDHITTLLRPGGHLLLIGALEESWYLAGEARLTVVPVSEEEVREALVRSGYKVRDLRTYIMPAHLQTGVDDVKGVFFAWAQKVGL

Compound	activity [1] [%]	activity [2] [%]	Potency [3]	Potency [4]	outcome [5]	outcome [6]	activity, negative = inhibition [7, 8]	activity, negative = inhibition [7, 9]	Potency (3D7)	Potency (7G8)	Potency (AA1029)	Potency (AS120)	Potency (ATS189)	Potency (ATS95)	Potency (C2A)	Potency (CP185)	Potency (CP191)	activity, negative = inhibition ([7]; at 12.8 µM (top of the series), parasite line A)	activity, negative = inhibition ([7]; at 12.8 µM (top of the series), parasite line B)
CN(C)[C@@H]1C(=O)C(C(N)=O)=C(O)[C@@]2(O)C(=O)C3=C(O)c4c(O)ccc(Cl)c4[C@@H](O)[C@H]3C[C@@H]12	-3.56	2.12	inactive	inactive	inactive														
C[C@H](CS)C(=O)N1CCC[C@H]1C(=O)O				inactive	inactive	inactive	-25.9% (inactive)	10.2% (inactive)	inactive	inactive	inactive	inactive	inactive	inactive	inactive	inactive	inactive		
CN(C)CCCN1c2ccccc2Sc2ccc(C(F)(F)F)cc21			inactive		inactive	inactive				5.01 µM (active)				inactive	inactive				
CCCN(CCC)CCc1cccc2c1CC(=O)N2	1.36	4.72	inactive	inactive	inactive		-9.53% (inactive)	-8.71% (inactive)	inactive	inactive	inactive	inactive	inactive	inactive	inactive	inactive	inactive		
NC(=O)N1c2ccccc2C=Cc2ccccc21			inactive	inactive	inactive		-22.9% (inactive)	-3.8% (inactive)	inactive	inactive	inactive	inactive	inactive	inactive	inactive	inactive	inactive		
CCCCCN(CCCCC)C(=O)C(CCC(=O)O)NC(=O)c1ccc(Cl)c(Cl)c1 (stereo unspecified)			inactive	inactive	inactive		16.8% (inactive)	7.13% (inactive)	inactive	inactive	inactive	inactive	inactive	inactive	inactive	inactive	inactive		
NC/C=C/C(=O)O			inactive	inactive	inactive		13.5% (inactive)	11.1% (inactive)	inactive	inactive	inactive	inactive	inactive	inactive	inactive	inactive	inactive		
COC(=O)C1=C(C)NC(C)=C(C(=O)OCCN(C)Cc2ccccc2)C1c1cccc([N+](=O)[O-])c1 (stereo unspecified)			inactive	inactive	inactive														
COc1ccc(CN(CCN(C)C)c2ccccn2)cc1			inactive	inactive	inactive		-7.89% (inactive)	-2.95% (inactive)	inactive	inactive		inactive	inactive		inactive	inactive	inactive		
NS(=O)(=O)c1cc2c(cc1Cl)NC(C1CC3C=CC1C3)NS2(=O)=O (stereo unspecified)			inactive	inactive	inactive		2.38% (inactive)	-3.16% (inactive)	inactive	inactive	inactive	inactive	inactive	inactive	inactive	inactive	inactive		
CCN(Cc1ccncc1)C(=O)C(CO)c1ccccc1 (stereo unspecified)			inactive	inactive	inactive		3.05% (inactive)	-7.78% (inactive)	inactive	inactive	inactive	inactive	inactive	inactive	inactive	inactive	inactive		
CN1C(=O)CC[C@H]1c1cccnc1			inactive	inactive	inactive														
Nc1c2c(nc3ccccc13)CCCC2O (stereo unspecified)			inactive	inactive	inactive		-3.4% (inactive)	3.67% (inactive)	inactive	inactive	inactive	inactive	inactive	inactive	inactive	inactive	inactive		
CC(=O)Oc1cc(C(C)C)c(OCCN(C)C)cc1C			inactive	inactive	inactive				inactive	inactive	inactive	inactive	inactive	inactive	inactive	inactive	inactive	4.04% (inactive)	-3.15% (inactive)
OC(CCN1CCCCC1)(c1ccccc1)C1CCCCC1 (stereo unspecified)			inactive	inactive	inactive		-22% (inactive)	-4.19% (inactive)	inactive	8.91 µM (active)			inactive		inactive	inactive	inactive		
CCn1ccnc1CC1COc2ccccc2O1 (stereo unspecified)			inactive	inactive	inactive		10.6% (inactive)	1.07% (inactive)	inactive	inactive	inactive	inactive	inactive	inactive	inactive	inactive	inactive		
C[N+](C)(C)CCOC(N)=O			inactive	inactive	inactive		16.8% (inactive)	9.29% (inactive)	inactive	inactive	inactive	inactive	inactive	inactive	inactive	inactive	inactive		

From PubChem BioAssay (NCATS)
